PubChem BioAssay (EPA / NIEHS)
Active and inactive are the calls of the source. How the source made its calls: active means hit-call score of the fitted dose curve at least 0.9, where 1 is the maximum; inactive means score below 0.9.

Read-out: Potassium channel subfamily K member 1 (KCNK1), KCNK1 (gene 3775)
Assay: LTEA_HepaRG_KCNK1: Life Technologies and Expression Analysis (LTEA) Assay for Potassium channel subfamily K member 1 (KCNK1) using HepaRG (AID 2283511)
Conditions: mRNA level, 48 h; actives raise or lower the signal
Protocol: LTEA_HepaRG is a cell based, multiplexed-readout assay that uses HepaRG, a human liver cell line, with measurements taken at 48 hours after chemical dosing on a 96-well plate.LTEA_HepaRG_KCNK1 is one of 102 assay component(s) measured in the LTEA HepaRG cell culture assay. It is a marker of Hyperplasia.Data from the assay component LTEA_HepaRG_KCNK1 was analyzed into 1 endpoint. This assay endpoint, LTEA_HepaRG_KCNK1, was analyzed with bidirectional fitting relative to DMSO as the negative control and baseline of activity. Using a type of inducible reporter, measures of mRNA induction for gain or loss-of-signal activity can be used to understand regulation of transcription factor activity. To generalize the intended target to other relatable targets, this assay endpoint is annotated to the ion channel intended target family, where the subfamily is potassium channel.
A total of 1060 chemcials from the ToxCast library were tested in eight-point concentration-response experiments. Cell culture and cytotoxicity assays were conducted at Thermo Fisher Scientific's Custom Services facility (Madison, WI). A single lot of human HepaRG cells (Thermo Fisher Scientific, Frederick, MD) was used for the cell culture experiments. 96-well format collagen type I coated plates of human HepaRG cells were prepared using established methods. Briefly, cryopreserved HepaRG cells were thawed, plated at a density of approximately 100,000 cells/well in HepaRG Thaw, Plate, and General Purpose media (HPRG770, Thermo Fisher Scientific), and incubated for 48 hours. 0.5% DMSO was selected as vehicle control to balance the requisite need of DMSO in HepaRG cultures to maintain differentiation (for example, baseline metabolism, proportions of hepatocytes vs. cholangiocytes), while enabling further hepatic receptor pathway activation (for example, PXR and CAR) in response to chemical exposure. 48 hours after plating, the culture medium was replaced with HepaRG Serum-Free Incudtion Media. Cells were exposed to each test chemical in duplicate and maintained in CO2 incubators for another 48 hours. Chemical plates were thawed to room temperature and 200x concentrations of treatment groups were prepared. 8-point conentration-reponse curves were made with the highest exposure at 100 uM, followed by half-log dilutions, all in 0.5% DMSO. Each test plate contained variouse controls, induction positive controls (1mM phenobarbital), cytotoxicity positive controls ([…] aflatoxin B1), vehicle controls (0.5% DMSO), and total lysis controls (0.5% DMSO). Cell morphology images were taken using an Essen IncuCyte FLR automated microscope, with six 96-well plates imaged in about 24 minutes. Images were captured and exported and JPEG files. Spent culture media was transfered to black-well plates for the LDH assay, and remaining media was sorted at -80 C for later use. Cells were treated with RLT buffer and frozen until shipped for gene expression analysis. Total RNA was isolated from the cell suspension in 75 uL of Buffer RLT (Qiagen, Germantown, MD 20874) by Quintiles/Expression Analysis (Durham, NC) using a custom isolation procedure. Total RNA from each plate well was transferred to a preamplification plate. Fluidigm's 96.96 Dynamic ArrayTM (Fluidigm, Amsterdam, the Netherlands) technology was used for gene expression analyses by quantitative reverse transcription polymerase chain reaction (qRT-PCR, performed by Quintiles/Expression Analysis, Durham, NC)89. Standard TaqManTM Assays (Applied Biosystems/ThermoFisher Scientific, Foster City, CA) were used to assess the expression of 93 genes selected based on their selectivity and sensitivity to important hepatic receptors known to be modulated by environmental chemicals; importance in human hepatocyte functionality; and hepatotoxicity. […]

| SMILES | outcome |
| --- | --- |
| COC(=O)c1ccc(C(=O)OC)cc1 | inactive |
| C[C@]12CC[C@@H]3c4ccc(O)cc4CC[C@H]3[C@@H]1CC[C@@H]2O | inactive |
| C#C[C@]1(O)CC[C@H]2[C@@H]3CCc4cc(O)ccc4[C@H]3CC[C@@]21C | inactive |
| CCCCOCCOCCO | inactive |
| O=C(c1ccc(OCCN2CCCCC2)cc1)c1c(-c2ccc(O)cc2)sc2cc(O)ccc12 | inactive |
| C=C(C)C(N)=O | inactive |
